An excerpt weighted towards active compounds, which were near 2.4% of everything screened.
D2 ag-1: Beta-Arrestin HTS for Positive Allosteric Modulators of the Human D2 Dopamine Receptor: Agonists | D(2) dopamine receptor (Homo sapiens), P14416 | DiscoveRx PathHunter D2 beta-arrestin, luminescence, 90 min; 100% = 57 uM dopamine signal | activation, % (no concentration beside the values) | 360,000 compounds, 0.084% hits | AID 624465, 2012; in the data active means activation above about 40%; inconclusive means between about 15% and that limit
Target sequence (P14416 whole entry, looked up): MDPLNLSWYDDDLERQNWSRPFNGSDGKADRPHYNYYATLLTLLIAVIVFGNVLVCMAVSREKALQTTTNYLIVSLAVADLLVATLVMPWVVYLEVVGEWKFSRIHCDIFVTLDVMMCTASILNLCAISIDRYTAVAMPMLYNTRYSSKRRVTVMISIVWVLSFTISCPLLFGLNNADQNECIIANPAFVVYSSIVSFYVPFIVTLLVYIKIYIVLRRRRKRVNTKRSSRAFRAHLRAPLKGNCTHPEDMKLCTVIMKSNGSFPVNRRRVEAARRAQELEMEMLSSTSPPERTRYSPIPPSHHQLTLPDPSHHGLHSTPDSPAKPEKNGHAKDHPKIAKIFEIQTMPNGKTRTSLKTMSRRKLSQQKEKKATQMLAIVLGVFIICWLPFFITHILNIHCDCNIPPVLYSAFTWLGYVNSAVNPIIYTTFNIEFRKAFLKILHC
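DiscoveRx PathHunter D2 beta-arrestin cells (2,100/well) attached overnight, then compound-stimulated 90 min at 37 C in HBSS/10 mM HEPES/0.1% Tween-20 buffer; beta-galactosidase complementation read by luminescence after 1 h at ambient temperature. Dopamine 57 uM final (EC100) as control.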
B2AR arrestin: qHTS assay of beta-arrestin-biased ligands of beta2-adrenergic receptor; beta-arrestin recruitment to beta2AR, cell-based reporter; Potency, µM (top dose mostly 46.1 µM), hits mostly activators; 330,000 compounds, 0.02% hits; AID 492947, 2010; active means well fitted activation curve with a large enough effect; inconclusive means small, poorly fitted or top-dose-only effect; further: nearly all actives have a fitted effect of over 65% in size
D2 PAM-1: HTS Assay for Positive Allosteric Modulators of the Human D2 Dopamine Receptor: Primary Screen for Potentiators; D(2) dopamine receptor (Homo sapiens), P14416; HEK293 T-REx D2, calcium flux, EC20 dopamine potentiation; potentiation, % at 10 µM; 340,000 compounds, 0.34% hits; AID 485347, 2010;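 active means potentiation over 3 SD above the plate norm, cut at about 30% in these data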
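Calcium flux readout, no-wash dye, 1 read/s. Inducible HEK293 Trex D2 line, overnight 30 C. Compound alone 180 s (agonist flags), then EC20 dopamine, another 180 s to score potentiation.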
D2 ag-2: HTS Assay for Allosteric Agonists of the Human D2 Dopamine Receptor: Primary Screen for Agonists; activation, % at 2 µM; D(2) dopamine receptor (Homo sapiens), P14416; 340,000 compounds, 0.53% hits; HEK293 T-REx D2 cells, calcium flux agonist mode; AID 485358, 2010;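 active means activation over 3 SD above normal in the single-dose calcium agonist read, cut at about 30% in these data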
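HEK293 Trex D2 cells, tetracycline-induced, o/n 30 C 5% CO2; no-wash Ca dye, RT 30–90 min; 10-cycle baseline, 23 nl cpd added, kinetic Ca read 180 s; agonist hits = positive Ca response.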
D2 antag: HTS Assay for Allosteric Antagonists of the Human D2 Dopamine Receptor: Primary Screen for Antagonists | AID 485344, 2010 | 340,000 compounds, 2% hits | inhibition, % at 10 µM | HEK293 TREx D2 cells, calcium flux, dopamine EC80; in the data active means inhibition above about 30%; inactive means below that, where a call was filed
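Dopamine at EC80 is the agonist stimulus; test compounds precede it by 180 s. Calcium flux read kinetically in a force-coupled, inducible HEK293 T-REx D2 cell line.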
D2 PAM-2: Beta-Arrestin HTS for Positive Allosteric Modulators of the Human D2 Dopamine Receptor: Potentiators. 360,000 compounds, 0.23% hits. DiscoveRx D2 beta-arrestin cells, luminescence, 90 min; 100% = 57 uM dopamine signal. D(2) dopamine receptor (Homo sapiens), P14416. potentiation, % (no concentration beside the values); in the data active means potentiation above about 50%; inconclusive means mostly about 30% to 49%
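PathHunter beta-arrestin assay in DiscoveRx D2 cells. Compounds were added with an EC20 of dopamine (50 nM final) for 90 min at 37 deg C. Luminescence was read 1 h after detection reagent, with 57 uM dopamine as the EC100 control.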
Large screens that a line does not name were inactive.

COCCSc1ccccc1C(=O)NCC1CCCO1 (stereo not drawn)	D2 antag 34.4 (no result: B2AR arrestin)
COc1ccc(N2CCN(Cc3nc(N)nc(Nc4ccc(C)c(Cl)c4)n3)CC2)cc1	none
C[C@@H]1CC2OC(=O)[C@@]3(C)C(=O)CC[C@@](C)(C23)[C@@]1(O)CCc1ccoc1 (stereo partly drawn)	D2 antag 30
O=C(NCCCN=C1NS(=O)(=O)c2ccccc21)c1ccc(S(=O)(=O)N2CCOCC2)cc1	none
Cn1cccc1C(=O)NC(=O)COC(=O)c1cc(S(=O)(=O)N2CCCCC2)ccc1Cl	none
CN1CCN(c2ncc(CN3C(=O)c4ccccc4C3=O)s2)CC1	none
CC1CCCCC1NC(=O)CSCC(=O)O (stereo not drawn)	none
N/C(=N\OS(=O)(=O)c1ccccc1)c1ccncc1	D2 ag-1 inconclusive, D2 PAM-2 95.6
O=C(Nc1cccc(Cl)c1)NC1CC2CCC(C1)N2Cc1ccco1 (stereo not drawn)	D2 antag 64
CCOC(=O)N1CCN(C(=O)C(=O)Nc2sc3c(c2C(=O)O)CC(C)(C)OC3)CC1	none
Cc1ccc(OC(=O)c2cccc(C(=O)Oc3ccc(C)cn3)n2)nc1	none (no result: D2 ag-1, D2 PAM-2)
COc1ccc(/C=C2\CCCC(C(=O)C(F)(F)F)=C2O)cc1	none
CCCN(CC(=O)Nc1ccccc1C)C(=O)c1cn2ccccc2n1	none
Nc1[nH]nc2nc(N3CCOCC3)nc(-c3ccccc3)c12	none
CCCNC(=O)COC(=O)c1ccc(N2CCCC2)c([N+](=O)[O-])c1	none
COc1ccc([N+](=O)[O-])cc1/C=N/NC(=O)/C(=C\c1cccs1)NC(=O)c1ccccc1	D2 antag 43
CN(C)c1ccc(C(=O)N/N=C/c2cc(Br)cc(Br)c2O)cc1	D2 antag 32
O=C(c1ccc2c(=O)n(CCc3ccccc3)c(=O)[nH]c2c1)N1CCN(c2ccc(F)cc2)CC1	none
CCOC(=O)CN(C(=O)CSc1nnc2c(n1)[nH]c1ccc(OC)cc12)c1ccc(F)cc1	D2 antag 79.7
COc1ccc(C2C(C#N)=C(C)NC3=C2S(=O)(=O)c2ccccc23)cc1 (stereo not drawn)	D2 PAM-1 32
COc1ccc(-n2nnnc2-c2cccc(OC)c2)cc1	D2 antag 36
O=C(CNS(=O)(=O)c1ccccc1)OCC(=O)c1cccc([N+](=O)[O-])c1	none
CCc1ccccc1Oc1nc(NCc2ccccc2)nc2ccsc12	none (no result: B2AR arrestin, D2 PAM-1, D2 ag-2, D2 antag)
CC1(C)Cc2c(sc3nc(SCC(=O)NCc4ccco4)n(-c4ccccc4)c(=O)c23)CS1	D2 antag 30
CCn1cc(/C=C(\NC(=O)c2ccccc2Cl)C(=O)NCCN2CCOCC2)c2ccccc21	none
O=C(ON=C1CCN(S(=O)(=O)c2ccccc2)CC1)c1cccc(Cl)c1	D2 PAM-1 34
Cc1cc(C)c(C)c(OCCN2CCOCC2)c1	none
Cc1cc(C(=O)CN2C(=O)C(=O)N(C3CCCC3)C2=O)c(C)n1CCc1ccccc1	none
COCCCNC(=S)NCCNc1nc2cc(C)cc(C)c2cc1C#N	none
